Test results: PubChem BioAssay AID1159580 (chemical genetic matrix, 2015)
Where “and” joins values, the source holds several entries; their conditions need not be identical. Identical values can stand only once. Hit rate of the full screen: of about 5,500 compounds, about 2,000 (36%) were called active. Another 18% or so got no clear call; they are omitted. Rule as the data show it: active = normalized growth mostly below about 0.91 (no sharp cut-off); inconclusive = no clear call, values can overlap the other calls; inactive = mostly above about 0.92. Some of the results follow.

Test: chemical genetic growth profiling, strain panel (AID 1159580);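 also: tested at 20 µM; growth read once vehicle control cultures reached saturation at 30 °C; 1 = growth at the plate median or of vehicle wells; lower values mean less growth of the strain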
Details: S. cerevisiae deletion strains, growth OD

Measured: normalized growth

Nc1nc(N)c2nc(-c3ccccc3)c(N)nc2n1
inactive: locus YAL013W, strain DEP1, active compounds read low 1 | locus YAL021C, strain ccr4, active compounds read low 1.01 | locus YAL026C, strain drs2, active compounds read low 1.01 | locus YAL030W, strain snc1, active compounds read low 0.998 | locus YAL040C, strain CLN3, active compounds read low 0.986 | locus YBL061C, strain skt5, active compounds read low 1 | locus YBR009C, strain hhf1, active compounds read low 0.969 | locus YBR021W, strain FUR4, active compounds read low 1.01 | locus YBR023C, strain chs3, active compounds read low 0.997 | locus YBR171W, strain sec66, active compounds read low 1.01 | locus YBR229C, strain ROT2, active compounds read low 1 | locus YBR231C, strain swc5, active compounds read low 1 | locus YBR279W, strain paf1, active compounds read low 0.994 | locus YCL011C, strain gbp2, active compounds read low 0.992 | locus YCL016C, strain dcc1, active compounds read low 0.999 | locus YCL029C, strain bik1, active compounds read low 1.01 | locus YCL061C, strain MRC1 (second series), active compounds read low 0.989 | locus YCL061C, strain MRC1, active compounds read low 1.01 | locus YCL069W, strain vba3, active compounds read low 1 | locus YCR088W, strain abp1, active compounds read low 0.992 | locus YDL005C, strain med2, active compounds read low 1.01 | locus YDL035C, strain GPR1, active compounds read low 1.01 | locus YDL040C, strain nat1, active compounds read low 1.01 | locus YDL074C, strain BRE1, active compounds read low 0.973 | locus YDL101C, strain DUN1, active compounds read low 1.01 | locus YDL134C, strain PPH21, active compounds read low 1 | locus YDL185W, strain tfp1, active compounds read low 1.01 | locus YDL192W, strain arf1, active compounds read low 1.01 | locus YDR001C, strain nth1, active compounds read low 1.02 | locus YDR069C, strain doa4, active compounds read low 1 | locus YDR101C, strain arx1, active compounds read low 0.999 | locus YDR137W, strain rgp1, active compounds read low 1 | locus YDR150W, strain NUM1, active compounds read low 0.987 and 0.981 | locus YDR159W, strain sac3, active compounds read low 0.951 | locus YDR162C, strain NBP2, active compounds read low 1.01 | locus YDR195W, strain ref2 1 | locus YDR297W, strain sur2, active compounds read low 1 | locus YDR318W, strain mcm21, active compounds read low 1 | locus YDR334W, strain swr1, active compounds read low 1 | locus YDR335W, strain msn5, active compounds read low 1 | locus YDR363W, strain ESC2, active compounds read low 1 | locus YDR388W, active compounds read low 1.01 | locus YDR392W, strain spt3, active compounds read low 0.946 | locus YDR502C, strain sam2, active compounds read low 1 | locus YEL003W, strain gim4, active compounds read low 1.01 | locus YEL037C, strain rad23, active compounds read low 0.997 | locus YEL061C, strain CIN8 (second series), active compounds read low 1 | locus YEL061C, strain CIN8, active compounds read low 1 | locus YER002W, strain NOP16, active compounds read low 1 | locus YER015W, strain faa2, active compounds read low 0.993 | locus YER016W, strain bim1, active compounds read low 0.966 | locus YER110C, active compounds read low 1.01 | locus YER111C, strain swi4, active compounds read low 1.01 | locus YER155C, strain BEM2 (second series), active compounds read low 0.957 | locus YER155C, strain BEM2, active compounds read low 1.01 | locus YER167W, strain BCK2, active compounds read low 1.01 | locus YFR010W, strain ubp6, active compounds read low 1.02 | locus YGL078C, strain dbp3, active compounds read low 1.01 | locus YGL086W, strain mad1, active compounds read low 1 | locus YGL167C, strain pmr1, active compounds read low 1.01 | locus YGL173C, strain kem1, active compounds read low 1 | locus YGL227W, strain vid30, active compounds read low 1.01 | locus YGL240W, strain doc1, active compounds read low 1 | locus YGL248W, strain PDE1, active compounds read low 0.999 | locus YGL253W, strain hxk2, active compounds read low 0.99 | locus YGR078C, strain PAC10, active compounds read low 0.996 and 0.977 | locus YGR135W, strain pre9, active compounds read low 1.01 | locus YGR229C, strain SMI1, active compounds read low 1.02 | locus YGR252W, strain gcn5, active compounds read low 0.939 | locus YHR013C, strain ard1, active compounds read low 0.978 | locus YHR027C, strain rpn1, active compounds read low 1 | locus YHR030C, strain SLT2, active compounds read low 0.999 and 0.991 | locus YHR079C, strain IRE1 (second series), active compounds read low 1.02 | locus YHR079C, strain IRE1, active compounds read low 0.975 | locus YHR094C, strain hxt1, active compounds read low 1 | locus YHR129C, strain ARP1, active compounds read low 0.993 | locus YHR142W, strain chs7, active compounds read low 0.996 | locus YHR200W, strain rpn10, active compounds read low 1.01 | locus YIL066C, strain RNR3, active compounds read low 1 | locus YIL073C, strain SPO22, active compounds read low 1.05 | locus YIL125W, strain kgd1, active compounds read low 1.01 | locus YIR030C, strain dcg1, active compounds read low 1.01 | locus YJL092W, strain hpr5, active compounds read low 1.01 | locus YJL095W, strain BCK1 (second series), active compounds read low 1.01 | locus YJL095W, strain BCK1, active compounds read low 0.988 | locus YJL115W, strain asf1, active compounds read low 1 | locus YJL129C, strain trk1, active compounds read low 0.993 | locus YJL134W, strain LCB3, active compounds read low 1 | locus YJL154C, strain vps35, active compounds read low 0.992 | locus YJL164C, strain tpk1, active compounds read low 0.981 | locus YJL166W, strain qcr8, active compounds read low 1.02 | locus YJL168C, strain set2, active compounds read low 1.01 | locus YJL187C, strain SWE1 (second series), active compounds read low 1 | locus YJR043C, strain POL32, active compounds read low 0.994 | locus YJR066W, strain TOR1, active compounds read low 0.938
